The list is not random: actives were taken first. Their share in the collection is about 1.5%.
Polio RdRp inh = poliovirus RdRp elongation inhibitors, primary screen, biochemical, fluorescence polarization, total intensity | hit rate 0.66% among 150,000 | Genome polyprotein (Poliovirus type 1 (strain Mahoney)), P03300 | % elongation, % (compound at 16.7 µg/mL) | poliovirus polymerase elongation; hits give low values; in the data active = % elongation below about 90%
Target sequence (P03300 1749-2209 limits assumed): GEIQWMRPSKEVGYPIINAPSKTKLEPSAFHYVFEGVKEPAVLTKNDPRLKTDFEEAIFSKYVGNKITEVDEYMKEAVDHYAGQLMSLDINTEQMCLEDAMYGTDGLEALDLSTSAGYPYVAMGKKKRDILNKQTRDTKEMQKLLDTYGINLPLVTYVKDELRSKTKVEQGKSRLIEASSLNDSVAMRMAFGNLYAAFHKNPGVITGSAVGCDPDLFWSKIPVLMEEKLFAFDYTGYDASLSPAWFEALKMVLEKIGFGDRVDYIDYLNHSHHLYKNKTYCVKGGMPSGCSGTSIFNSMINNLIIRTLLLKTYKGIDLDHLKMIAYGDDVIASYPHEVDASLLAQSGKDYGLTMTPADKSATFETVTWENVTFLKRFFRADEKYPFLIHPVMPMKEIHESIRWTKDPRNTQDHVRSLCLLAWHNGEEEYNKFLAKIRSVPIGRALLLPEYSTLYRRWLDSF
Mtb MenB inh = M. tuberculosis MenB inhibitors, primary screen, biochemical, absorbance. inhibition, % (test concentration not listed). AID 540299, 2011. hit rate 0.43% among 100,000. MenB enzyme assay, absorbance read-out; in the data active = inhibition above about 21%, passing the limit was not always enough
MbtI inh = MbtI salicylate synthase inhibitors, primary screen, biochemical, fluorescence intensity; hit rate 0.89% among 100,000; P9WFX0; AID 493033, 2011; purified MbtI enzyme, fluorescence intensity read-out; inhibition, % (no concentration beside the values); in the data active = inhibition mostly above about 56%, no sharp cut-off; inactive = mostly below about 77%
AID504770 = growth inhibition of E. coli YBA685, primary screen, V. cholerae RctB inhibitors | E. coli YBA685 rctB-dependent plasmid, OD600 growth, 3 h; hits give low values | z-score (concentration not given with the values) | hit rate 0.27% among 130,000 | AID 504770, 2011; in the data active = z-score below about -2, passing the limit was not always enough
The depositor's hits bear a star; i = inactive; . = not tested or not shown; ! = not confirmed by another sample.

SMILES	Polio RdRp inh	Mtb MenB inh	MbtI inh	AID504770
CCOc1ccc(CCNC(=O)c2cnc3c(-c4ccc(F)cc4)c(C)nn3c2C)cc1	105	.	.	.
CCOc1ccc(S(=O)(=O)c2cn(Cc3ccc(C)cc3)c3ccc(OC)cc3c2=O)cc1	90*	.	.	.
O=C(Cn1nc2n(c1=O)-c1ccccc1SC2)c1cccs1	101	-2	-5	-1.1
O=C(NCC(F)(F)F)C1COc2ccccc2O1 (stereo not given)	97	-25	0	0
CN1/C(=N\O)c2cccc3cccc1c23	96	-70	81*	0.25
CNC(=O)c1sc(CN2C(=O)c3ccccc3S2(=O)=O)nc1C	65*	6	92*	-0.3
COc1cc(/C=C2\SC(=O)N(C)C2=O)ccc1OCC(=O)Nc1ccc(S(N)(=O)=O)cc1	103	-8	3	-0.2
O=C(COc1ccc(Cl)cc1)Nc1sc2c(c1C(=O)Nc1cccc(Cl)c1)CCCC2	81*	.	.	.
O=C(NCCc1ccc(Cl)cc1)c1nc(-c2cccnc2)no1	102	12	-25	0.25
Fc1cccc2c1CNC(=S)N2	100	-18	82*	-1.3
CN(C)C=NC(=S)c1sccc1CSc1ccc(Cl)cc1	106	-26	74*	1.8
COC(=O)c1c(NC(=O)CCCOc2ccc(C(C)(C)C)cc2)sc2c1C(C(=O)OC)CC2 (stereo not given)	62*	.	.	.
CCCOC(=O)c1c(NC(=O)C(C)Sc2nc(-c3ccccc3)cc(C(F)(F)F)n2)sc(C(=O)N(C)C)c1C (stereo not given)	99	.	.	.
C1CCC2(CC1)C1=C(CCCC1)Nc1nnnn12	100	32*	1	0.65
CCC(=O)Nc1nc(-c2ccc(C)cc2C)cs1	.	.	.	2
O=C1C=CC(=O)c2c(O)cccc21	87*!	7	-21	0.85
O=C1N=C(N2CCCC2)S/C1=C/c1cccc(Cl)c1	100	-19	.	-0.35
COc1ccc(S(=O)(=O)N=S(C)(=O)c2ccc(C)cc2)cc1 (stereo not given)	.	.	.	-1.4
CCO/C=C1/C(=O)N(C)C(=O)c2ccccc21	17	10	23	-0.55
O=C(Nc1ccc(Cl)cc1Cl)c1c(O)c2c(n(Cc3ccco3)c1=O)CCCC2	103	-3	.	0.15
CCc1ccc2c(CNC(CC)CC)cc(=O)oc2c1	104	-1	-10	-1.8
CC(=O)Nc1cccc2nsnc12	101	-33	9	-0.5
CCOc1ccc2nc(NC(NC(=O)CC)(C(F)(F)F)C(F)(F)F)sc2c1	103	-15	.	-0.4
Cc1nn(Cc2ccc(C(=O)Sc3ccc(C(F)(F)F)cn3)o2)c(C)c1Br	104	9	86*	0.55
COc1ccc(NC(=O)c2cc3ccc(O)cc3oc2=Nc2ccc(C(=O)O)cc2)cc1	107	-89	6	0
SMILES	Polio RdRp inh	Mtb MenB inh	MbtI inh	AID504770
CCC(=O)n1nc(-c2ccco2)nc1SCc1ccccc1	101	-6	-10	-1.2
Cc1ccc2cc(CN(CC3CCCO3)C(=O)C3CCC3)c3nnnn3c2c1 (stereo not given)	105	-28	-8	-0.45
CCc1cc(=O)[nH]c(NC2CCN(C(=O)N3c4ccccc4Sc4ccccc43)CC2)n1	101	1	3	0.7
COc1ccc(S(=O)(=O)Nc2ccc(O)c(Sc3ncn[nH]3)c2)cc1	101	-8	8	-0.9
CS(=O)(=O)c1cccc(S(=O)(=O)NCc2cccnc2)c1	101	18	11	2
CCOC(=O)c1c(NC(=O)c2cc(CC(C)C)on2)sc(C(C)=O)c1C	81*	.	.	.
COc1cc(OC)cc(C(=O)Nc2cc(NC(=O)c3ccco3)ccc2OC)c1	99	48*	9	-0.4
CCN(CC)S(=O)(=O)c1cccc(-n2sc3ccccc3c2=O)c1	108	-19	100*	0.4
CC1=C(/C=C/C(C)=C/C=C/C(C)=C/C(=O)Nc2ccc(O)cc2)C(C)(C)CCC1	101	8	-18	.
O=C1C=CC(=O)N1c1ccc(F)c(Cl)c1	101	.	93*	2.4
Cc1cc(OC(=O)c2cc(-c3ccc4c(c3)OCCO4)on2)ccc1Cl	-17*	.	.	.
Cc1nc(-c2ccc3c(c2)OCCO3)cs1	78*	-13	92*	0.3
COc1ccc(C2CC(=O)N3CN(C4CCCCC4)CSC3=C2C#N)cc1 (stereo not given)	75*	.	.	.
COc1ccc(-n2cc(C(=O)NC3CCCCCCC3)nn2)cc1	104	0	-18	-0.25
